# Screening data as filed in PubChem.
# A selection: hits, their analogues and other compounds. The true share with any hit is near 11%.
# PNC assembly inh: High Content Assay for Compounds that inhibit the Assembly of the Perinucleolar Compartment; PC3M PTB-GFP, PNC prevalence imaging, 16 h; hits give low values; activity change (PNC), negative = inhibition, % at 10 µM; actives 3.1% (n = 140,000); AID 2417, 2010;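 active = readout at or below -70, meaning at least 70% loss of cells showing the perinucleolar compartment, a nuclear body marking cancer cells; inconclusive = readout between -30 and a set limit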;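 also: plate controls were DMSO wells for no effect and camptothecin positive control wells for full effect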
#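 PC3M cells stably expressing PTB-GFP, 750–1000 cells/well, treated 16 h at 37 °C with compound (23 nl of library stock), in duplicate. After paraformaldehyde fixation and Hoechst stain, imaged at 20x; PNC prevalence scored by image analysis.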
# GoLoco inh red: qHTS Assay for Inhibitors of RGS12 GoLoco Motif Activity (Red Fluorophore); actives 0.44% (n = 230,000); Potency, µM (series often up to 61.6 µM), inactives show at the top dose activity, negative = inhibition, actives largely listed as inhibitors; Guanine nucleotide-binding protein G(i) subunit alpha-1 (Homo sapiens), P63096; AID 880, 2007; Gai1:RGS12 GoLoco peptide FP, rhodamine, 10 min; active = well fitted inhibition curve with a large enough effect, not every such curve was filed as active; inactive = no such curve, though single readings can be large or run the other way; also: potency is read from the fitted curve at half-maximal effect; % is scaled to controls: 0 for no effect and ±100 for the full control effect; nearly all actives have a fitted effect of over 30% in size
# HTT ATP protect: qHTS Multiplex Assay to Identify Dual Action Probes in a Cell Model of Huntington: Cytoprotection (ATP). PC12 HTT-Q103 induced, cytoprotection, ATP luminescence, 40 h. Potency, µM (series often up to 56.4 µM), without a hit: cytoprotection (ATP increase), most hits filed as activators. actives 0.14% (n = 230,000). AID 1471, 2008; also: potency is read from the fitted curve at half-maximal effect; % of control where 0% means no effect; nearly all actives have a fitted effect of over 45% in size
#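 PC12 cells stably carrying ecdysone-inducible Htt exon 1 (Q103)–GFP were induced with 100 nM tebufenozide (final) alongside library compounds in a dose series. Cytoprotection was scored as retained ATP by ATPlite luminescence.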
# HTT aggregate: qHTS Multiplex Assay to Identify Dual Action Probes in a Cell Model of Huntington: Aggregate Formation (GFP) | PC12 HttQ103-GFP aggregates, Acumen cytometry, 40 h | Potency, µM (highest dose often 46.1 µM), without a hit: at the highest dose activity change, negative = inhibition, usual class: inhibitors | actives 1.1% (n = 220,000) | AID 1688, 2009; also: potency is read from the fitted curve at half-maximal effect; % is scaled to controls: 0 for no effect and ±100 for the full control effect; nearly all actives have a fitted effect of over 60% in size
#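 Quantitative HTS on tebufenozide-induced (100 nM) PC12 cells stably expressing polyQ103 Huntingtin exon 1–GFP. Reduction of bright GFP aggregates, detected by laser scanning cytometry after lysis, identified actives across the titration.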
# ALDH1A1 inh: qHTS Assay for Inhibitors of Aldehyde Dehydrogenase 1 (ALDH1A1). Aldehyde dehydrogenase 1A1 (Homo sapiens), P00352. Purified ALDH1A1, NADH fluorescence, propionaldehyde substrate. Potency, µM (doses to about 75.3 µM), for inactives: top-dose activity, negative = inhibition, hits mostly inhibitors. actives 7.3% (n = 220,000). AID 1030, 2008; active = well fitted inhibition curve with a large enough effect, not every such curve was filed as active; inconclusive = small, poorly fitted or top-dose-only effect, or another doubt; inactive = no such curve, though single readings can be large or run the other way;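 also: potency is read from the fitted curve at half-maximal effect; plate controls were no enzyme wells and a reference inhibitor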
# Target sequence (P00352 whole entry, looked up): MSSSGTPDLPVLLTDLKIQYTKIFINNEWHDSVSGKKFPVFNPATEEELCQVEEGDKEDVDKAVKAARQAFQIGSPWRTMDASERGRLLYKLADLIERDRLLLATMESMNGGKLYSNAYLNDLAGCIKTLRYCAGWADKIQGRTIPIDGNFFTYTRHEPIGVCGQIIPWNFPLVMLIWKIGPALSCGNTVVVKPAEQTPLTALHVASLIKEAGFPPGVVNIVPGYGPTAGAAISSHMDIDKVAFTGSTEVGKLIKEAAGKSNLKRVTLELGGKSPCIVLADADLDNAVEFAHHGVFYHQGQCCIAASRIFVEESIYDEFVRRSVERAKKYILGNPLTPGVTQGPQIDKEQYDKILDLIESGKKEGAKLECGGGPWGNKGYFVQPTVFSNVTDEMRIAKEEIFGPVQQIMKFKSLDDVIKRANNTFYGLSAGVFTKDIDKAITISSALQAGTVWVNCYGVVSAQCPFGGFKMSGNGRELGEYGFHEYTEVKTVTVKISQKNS
# HPGD block: qHTS Assay for Inhibitors of HPGD (15-Hydroxyprostaglandin Dehydrogenase); 15-hydroxyprostaglandin dehydrogenase [NAD(+)] (Homo sapiens), P15428; purified HPGD, NADH fluorescence kinetic, PGE2 substrate; Potency, µM, inactives show at the highest dose activity change, negative = inhibition, hits mostly inhibitors; actives 4.3% (n = 150,000); active = well fitted inhibition curve with a large enough effect, not every such curve was filed as active; inconclusive = small, poorly fitted or top-dose-only effect, or another doubt; inactive = no such curve, though single readings can be large or run the other way; also: potency is read from the fitted curve at half-maximal effect; % is scaled to controls: 0 for no effect and ±100 for the full control effect
# Target sequence (P15428 whole entry, looked up): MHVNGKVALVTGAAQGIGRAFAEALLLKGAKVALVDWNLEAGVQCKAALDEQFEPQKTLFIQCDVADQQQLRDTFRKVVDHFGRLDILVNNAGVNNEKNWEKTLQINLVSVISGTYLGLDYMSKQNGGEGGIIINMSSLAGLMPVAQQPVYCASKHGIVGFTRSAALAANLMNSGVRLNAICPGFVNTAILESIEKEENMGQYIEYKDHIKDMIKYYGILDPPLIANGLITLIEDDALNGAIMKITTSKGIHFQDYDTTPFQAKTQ
#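 NADH formation kinetics: reaction with 30 uM PGE2 and 1 mM NAD+ (final), 20 nM enzyme, Tris-HCl pH 8 with Tween 20, after 15 min compound preincubation at room temperature. Fluorescence change, last versus first of five reads.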
# Active calls of the source: *; ? = inconclusive; · = not tested or not shown; ! = not active in a repeat; [ ] = another dose, or the depositor's remark. Unless noted, calls follow the shape of the dose curve; as a rule, active = well fitted curve in the direction sought with a large enough effect; inconclusive = small, poorly fitted or top-dose-only effect, or another doubt; inactive = no such curve, though single readings can be large; an effect the other way counts as inactive or inconclusive.
SMILES,PNC assembly inh,GoLoco inh red,HTT ATP protect,HTT aggregate,ALDH1A1 inh,HPGD block
CC(=O)OC1CC2C(C)(C)C(O)C=C[C@@]2(C)C2CC[C@]3(C)C(=CC(=O)OC3c3ccoc3)[C@]12C (some centres undefined),·,1.4%,?,·,?,-11.4%
O=C1NC(=O)C2(Cc3ccccc3N3CCCC32)C(=O)N1c1ccc(Cl)cc1 (centres undefined),-4.8,9.1%,-19.0%[0.074 µM],4.1%,?,?
COc1cc(C=C2C(=O)NC(=O)NC2=O)ccc1OCc1ccc([N+](=O)[O-])cc1,·,1.1%,-26.7%,11.9%,15µM*,·
CC(=O)c1cccc(NC2=NCC(C)S2)c1 (centres undefined),?,0.8%,-0.7%,7.5%,-5.6%,14.1µM*
COC(C)C(O)(C(=O)OC1=CCN2CC[C@H](O)[C@H]12)C(C)C (some centres undefined),·,7.5%,-0.9%[1.9 µM],·,10.1%,4.2%
CCC(=NCCCN1CCOCC1)c1c(O)n(-c2ccccc2C)c(=O)[nH]c1=O,·,-6.9%,17.4%[10 µM],9.2%[9.22 µM],·,·
C=C(C)C(=O)CP(=O)(OCC)OCC,·,5.6%,-49.5%,·,-5.5%,-7.4%
Cc1cc(C)cc(N2C(=O)NC(=O)/C(=C\c3cccn3-c3ccccc3)C2=O)c1,?,28.1%,-3.4%[10 µM],28.2µM*,-7.5%,7.08µM*
CCOC(=O)C(O)(c1ccc(NC(=S)NC(=O)c2ccc(Cl)cc2Cl)cc1)C(F)(F)F (centres undefined),-13.8,9.0%,5.2%[10 µM],12.7%,8.91µM*,-21.5%
NCCc1ccc(S(=O)(=O)O)cc1[N+](=O)[O-],·,6.4%[14.2 µM],-2.4%[10 µM],·,0.1%[13.5 µM],-5.5%
CCCCn1c(O)c(C(CC)=NC(C)c2ccccc2)c(=O)[nH]c1=O (centres undefined),16.2,3.0%,-12.3%,11.1%[9.22 µM],2.2%,-8.9%
CCOP(=S)(OCC)SCC(=O)NC(C)(CC)C(=O)O (centres undefined),-111.1*,-20.9%,2.0%,2.6%,4.8%,-7.8%
CCCCCC1CC(CC(=O)NC(=S)Nc2ccc([N+](=O)[O-])cc2)C(=O)O1 (centres undefined),?,-0.9%,0.3%[10 µM],10.5%,10µM*,-7.6%
CN1[C@@H]2CC[C@H]1CC(O[C@@H](c1ccccc1)c1ccccc1N)C2 (some centres undefined),·,·,19.8%[1.9 µM],·,·,·
C[C@]12CCC3C(CC[C@]4(O)C[C@@H](O)CC[C@]34C=O)[C@@]1(O)CC[C@@H]2C1=CC(=O)OC1 (some centres undefined),·,-1.5%,-13.9%[1.9 µM],·,-8.6%,-1.9%
O=C(O)c1cccc(Cl)c1,·,-3.7%,-7.0%,·,10.9%,-6.9%
O=C(CCl)NN=C(c1ccccc1)c1ccccc1,·,3.1%,2.8%,1.2%,0.0126µM*,·
CC(=NCC1CCCO1)c1c(O)n(-c2ccc(C)cc2)c(=O)[nH]c1=O (centres undefined),-14.2,3.0%,2.5%,17.4%,2.4%,-0.5%
Oc1ccc(Cl)cc1Cl,·,-2.4%,2.8%,·,-5.2%,-10.0%
CN1C(=O)NC(=O)[C@]2(Cc3ccccc3N3CCN(c4ccccc4)CC32)C1=O (some centres undefined),9.0,-4.1%,-10.1%,-3.0%,25.1µM*,-12.3%
COc1ccc([N+](=O)[O-])cc1CSc1ccccn1,·,6.9%,-4.4%,?,?,·
CCOC(=O)c1c(-n2c(C)cc(C=C3C(=O)NC(=S)NC3=O)c2C)sc2c1CCCC2,?,53.2%,-1.5%[10 µM],?,7.94µM*,3.55µM*
CN1C(=O)C(=Cc2ccccc2OCCOc2ccc([N+](=O)[O-])cc2)C(=O)N(C)C1=O,·,-24.8%,-70.5%,-12.7%,3.55µM*,·
CC[C@H](CO)NC(=O)[C@H]1C=C2c3cccc4[nH]cc(c34)C[C@H]2N(C)C1,·,·,-3.3%,·,·,·
Nc1ncnc2c1ncn2[C@@H]1O[C@H](COP(=O)(O)OP(=O)(O)OP(=O)(O)O)[C@H]2OC3(O[C@H]21)C([N+](=O)[O-])=CC(=[N+]([O-])[O-])C=C3[N+](=O)[O-] (some centres undefined),·,67.8%,-20.4%,·,?,?
SMILES,PNC assembly inh,GoLoco inh red,HTT ATP protect,HTT aggregate,ALDH1A1 inh,HPGD block
CC(=NCc1cccnc1)c1c(O)n(Cc2ccccc2)c(=O)[nH]c1=O,15.2,26.2%,-0.2%[10 µM],20.1%,?,28.2µM*
Cc1occc1C(=O)Nc1nnc(C(F)(F)F)s1,?,1.4%,-0.5%,35.5µM*,1.7%,-16.0%
CCOC(=O)N(CC)c1ccc(C(O)(C(=O)OCC)C(F)(F)F)cc1 (centres undefined),8.5,7.1%,-1.1%,-9.3%,2.8%,-0.9%
COc1ccc(CC2NC[C@H](O)[C@H]2OC(C)=O)cc1 (some centres undefined),·,3.3%,-246.6%,·,-2.0%,-2.5%
CC(=O)C(Sc1ncnc2c1nnn2-c1ccc(F)cc1)C(=O)N(C)C (centres undefined),-11.8,0.8%,10.1%,7.1%,2.51µM*,11.2µM*
Oc1ccc(/C=N/NP(=S)(c2ccccc2)c2ccccc2)cc1O,8.4,4.8%,?,?,6.4%,-12.3%
CO[C@@H](COC(N)=O)C1=C(N2CC2)C(=O)C(C)=C(N2CC2)C1=O,·,·,-97.9%,5.01µM*,·,·
Cc1ccc2cc3c(ccc4ccccc43)c3c2c1CC3,·,-5.1%,-41.6%,·,?,·
COc1ccc(C(CC(=O)N2CCC3(CC2)OCCO3)NS(=O)(=O)c2ccc(F)cc2)cc1 (centres undefined),19.3,-2.0%,-17.0%,14.0%,-4.7%,-7.6%
CCOC(=O)c1ncc2[nH]c3ccc(OCc4ccccc4)cc3c2c1COC,·,6.9%,-20.0%,·,?,?
C=C1[C@@H](O)C2C=CC[C@H](C)C(=O)[C@@](C)(O)C=C[C@@H](OC(C)=O)[C@@]23C(=O)N[C@H](Cc2ccccc2)[C@@H]3[C@@H]1C (some centres undefined),·,3.4%,-61.8%,·,-5.2%,-15.9%
CC1=NCCc2c1[nH]c1cc(O)ccc21,·,28.2µM*!,?,·,?,?
C=C1C2C[C@]3(C4CC5[C@@]6(C)CC[C@H](O)[C@@]5(C3CC2=O)C4[N+]([O-])(CC)C6)[C@@H]1O (some centres undefined),·,-5.2%,-19.3%,·,5.8%,-3.4%
S=c1[nH]nc(-c2ccco2)n1/N=C/c1cccs1,-23.6,0.2%,-14.5%[10 µM],-20.0%,25.1µM*,28.2µM*
CCC(=NCc1cccnc1)c1c(O)n(Cc2ccccc2)c(=O)[nH]c1=O,38.6,7.6%,-15.5%,-1.3%,?,15.8µM*
c1ccc(N=NNc2ccccc2)cc1,·,11.4%,-64.6%,·,-78.3%,-4.3%
N[C@]1(C(=O)O)CC[C@@H](C(=O)O)C1,·,·,-7.3%[1.9 µM],·,·,·
